Results as given in the supplement of paper PMC11732987, “Enantioselective OTUD7B fragment discovery through chemoproteomics screening and high-throughput optimisation” (Communications Chemistry, 2025).
Unmarked numbers belong to inactive results.

Assays:
Test in all cases: log2 ratio of Biotin-Ahx-Ub-VS probe labelling (fragment/DMSO); higher = less target engagement (more negative = stronger competition), active = hit call of the paper (q ≤ 0.05, log2 ratio ≤ -1)
Settings in all cases: compound concentration: 200 uM; treatment time: 3 h
ALG13 = molecular target: T1, ALG13 (UniProt Q9NP73)
T1 sequence (whole entry): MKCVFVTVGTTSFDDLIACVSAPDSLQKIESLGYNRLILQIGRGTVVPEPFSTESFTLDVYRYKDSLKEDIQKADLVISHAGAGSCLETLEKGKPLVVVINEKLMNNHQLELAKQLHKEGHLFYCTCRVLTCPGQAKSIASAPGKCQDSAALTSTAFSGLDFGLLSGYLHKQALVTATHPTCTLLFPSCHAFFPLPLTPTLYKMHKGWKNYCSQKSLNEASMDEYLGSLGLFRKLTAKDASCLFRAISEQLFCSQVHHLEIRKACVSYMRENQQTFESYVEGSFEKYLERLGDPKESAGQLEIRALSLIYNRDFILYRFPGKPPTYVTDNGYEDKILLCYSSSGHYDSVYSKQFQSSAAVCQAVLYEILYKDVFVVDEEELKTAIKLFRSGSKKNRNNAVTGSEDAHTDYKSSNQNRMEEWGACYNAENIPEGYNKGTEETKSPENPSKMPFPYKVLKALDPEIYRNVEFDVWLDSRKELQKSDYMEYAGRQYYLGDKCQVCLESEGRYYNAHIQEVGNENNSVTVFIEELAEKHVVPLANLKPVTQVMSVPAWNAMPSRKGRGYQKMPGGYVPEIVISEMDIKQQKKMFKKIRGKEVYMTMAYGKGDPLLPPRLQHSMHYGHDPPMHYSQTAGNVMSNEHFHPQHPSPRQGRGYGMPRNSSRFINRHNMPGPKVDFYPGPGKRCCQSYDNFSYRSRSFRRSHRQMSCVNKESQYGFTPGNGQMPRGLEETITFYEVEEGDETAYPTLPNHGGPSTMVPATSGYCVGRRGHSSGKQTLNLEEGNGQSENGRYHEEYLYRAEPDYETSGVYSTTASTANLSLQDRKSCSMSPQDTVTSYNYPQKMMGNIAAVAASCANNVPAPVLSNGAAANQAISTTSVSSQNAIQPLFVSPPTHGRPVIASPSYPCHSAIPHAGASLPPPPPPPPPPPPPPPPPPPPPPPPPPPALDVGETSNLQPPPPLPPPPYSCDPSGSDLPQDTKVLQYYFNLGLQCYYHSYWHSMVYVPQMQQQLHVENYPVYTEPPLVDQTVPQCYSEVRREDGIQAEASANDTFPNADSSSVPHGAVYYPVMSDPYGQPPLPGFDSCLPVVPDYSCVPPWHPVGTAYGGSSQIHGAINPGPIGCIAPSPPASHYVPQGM
Method in brief: (§1)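 Lysate from HEK293T cells, 495 µg per sample in Tris/CHAPS/IGEPAL buffer with protease inhibitors, was treated for 3 h in triplicate with fragment at 200 µM or vehicle. Biotin-Ahx-Ub-VS was next added at 0.5 µM final for 1 h. The labelled DUBs were enriched with NeutrAvidin, digested with LysC and trypsin, and run by diaPASEF LC-MS/MS, with values given as average log2 fragment/vehicle ratios by unpaired t-test on global-median-normalised Spectronaut quantities of proteins with ≥2 unique peptides.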

ATXN3 = ATXN3 (UniProt P54252)
Chain of ATXN3 (P54252 whole entry): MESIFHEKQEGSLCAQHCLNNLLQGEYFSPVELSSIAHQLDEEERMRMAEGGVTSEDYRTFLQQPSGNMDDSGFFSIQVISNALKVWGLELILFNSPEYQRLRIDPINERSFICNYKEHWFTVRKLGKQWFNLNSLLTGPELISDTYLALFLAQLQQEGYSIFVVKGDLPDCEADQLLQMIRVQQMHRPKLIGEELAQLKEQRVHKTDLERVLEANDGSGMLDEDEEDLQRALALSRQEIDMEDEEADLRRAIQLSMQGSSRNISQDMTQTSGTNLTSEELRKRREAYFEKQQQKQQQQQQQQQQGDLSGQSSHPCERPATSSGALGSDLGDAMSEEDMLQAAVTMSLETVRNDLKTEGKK
Method in brief: as §1

BAP1 = molecular target: T2, BAP1 (UniProt Q92560)
T2 sequence (whole entry): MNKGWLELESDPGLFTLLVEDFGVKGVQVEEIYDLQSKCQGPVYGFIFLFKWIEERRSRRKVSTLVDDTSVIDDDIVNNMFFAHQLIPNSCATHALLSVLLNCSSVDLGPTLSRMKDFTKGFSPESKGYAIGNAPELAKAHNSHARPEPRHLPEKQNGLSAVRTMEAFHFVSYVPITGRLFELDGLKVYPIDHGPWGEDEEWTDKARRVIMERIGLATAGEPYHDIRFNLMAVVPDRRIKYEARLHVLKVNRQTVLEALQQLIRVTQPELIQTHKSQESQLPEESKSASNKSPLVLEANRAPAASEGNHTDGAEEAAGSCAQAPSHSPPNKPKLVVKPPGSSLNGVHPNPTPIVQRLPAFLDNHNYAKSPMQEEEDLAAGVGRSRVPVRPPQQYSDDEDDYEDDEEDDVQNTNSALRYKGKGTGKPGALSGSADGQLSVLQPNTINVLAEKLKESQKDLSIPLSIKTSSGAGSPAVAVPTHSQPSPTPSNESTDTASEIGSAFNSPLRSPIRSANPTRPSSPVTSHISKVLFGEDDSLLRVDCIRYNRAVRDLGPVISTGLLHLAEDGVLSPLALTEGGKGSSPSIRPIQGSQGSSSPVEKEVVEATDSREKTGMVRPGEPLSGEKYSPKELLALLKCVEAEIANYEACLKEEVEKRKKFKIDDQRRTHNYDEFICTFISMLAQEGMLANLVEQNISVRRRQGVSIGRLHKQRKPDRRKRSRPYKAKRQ
Method in brief: as §1

EIF3F = EIF3F (UniProt O00303)
Chain of EIF3F (O00303 whole entry): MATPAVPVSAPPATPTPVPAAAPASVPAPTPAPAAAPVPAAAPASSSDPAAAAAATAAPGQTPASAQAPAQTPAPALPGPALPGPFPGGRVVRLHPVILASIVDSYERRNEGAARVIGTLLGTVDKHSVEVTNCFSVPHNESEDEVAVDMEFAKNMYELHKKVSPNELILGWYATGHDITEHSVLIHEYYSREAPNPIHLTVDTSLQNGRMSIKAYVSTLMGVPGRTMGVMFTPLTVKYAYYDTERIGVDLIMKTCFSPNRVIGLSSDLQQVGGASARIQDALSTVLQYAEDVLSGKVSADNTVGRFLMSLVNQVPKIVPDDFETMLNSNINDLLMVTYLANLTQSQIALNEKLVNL
Method in brief: as §1

EIF3H = EIF3H (UniProt O15372)
Chain of EIF3H (O15372 whole entry): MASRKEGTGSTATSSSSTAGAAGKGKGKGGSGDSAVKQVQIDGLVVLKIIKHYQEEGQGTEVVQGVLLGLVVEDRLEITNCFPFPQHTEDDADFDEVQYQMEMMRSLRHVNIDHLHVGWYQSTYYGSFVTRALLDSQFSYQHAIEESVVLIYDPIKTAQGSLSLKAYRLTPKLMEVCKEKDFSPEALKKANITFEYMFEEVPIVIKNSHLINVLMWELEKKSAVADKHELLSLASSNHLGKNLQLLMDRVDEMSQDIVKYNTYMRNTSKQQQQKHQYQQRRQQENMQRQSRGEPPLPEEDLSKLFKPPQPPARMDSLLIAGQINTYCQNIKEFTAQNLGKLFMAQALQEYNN
Method in brief: as §1

FAM105A = molecular target: T3, FAM105A (UniProt Q9NUU6)
T3 sequence (whole entry): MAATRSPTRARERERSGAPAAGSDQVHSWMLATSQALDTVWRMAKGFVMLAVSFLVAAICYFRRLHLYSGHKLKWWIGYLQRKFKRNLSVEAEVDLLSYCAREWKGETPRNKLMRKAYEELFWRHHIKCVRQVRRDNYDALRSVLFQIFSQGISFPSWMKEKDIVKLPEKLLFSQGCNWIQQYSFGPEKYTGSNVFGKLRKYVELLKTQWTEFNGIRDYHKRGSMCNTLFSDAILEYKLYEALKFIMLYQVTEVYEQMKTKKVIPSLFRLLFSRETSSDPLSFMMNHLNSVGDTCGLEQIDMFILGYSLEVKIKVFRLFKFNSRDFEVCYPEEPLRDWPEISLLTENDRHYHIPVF
Method in brief: as §1

OTUB1 = OTUB1 (UniProt Q96FW1)
Chain of OTUB1 (Q96FW1 whole entry): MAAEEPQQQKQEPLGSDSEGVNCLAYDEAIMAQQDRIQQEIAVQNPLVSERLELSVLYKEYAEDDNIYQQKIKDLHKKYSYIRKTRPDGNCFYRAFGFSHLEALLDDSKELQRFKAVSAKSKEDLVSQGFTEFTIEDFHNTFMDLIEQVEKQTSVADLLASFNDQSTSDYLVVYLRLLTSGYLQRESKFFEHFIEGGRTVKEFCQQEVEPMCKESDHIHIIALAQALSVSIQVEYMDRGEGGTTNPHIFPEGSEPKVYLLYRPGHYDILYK
Method in brief: as §1

OTUD4 = molecular target: T4, OTUD4 (UniProt Q01804)
T4 sequence (whole entry): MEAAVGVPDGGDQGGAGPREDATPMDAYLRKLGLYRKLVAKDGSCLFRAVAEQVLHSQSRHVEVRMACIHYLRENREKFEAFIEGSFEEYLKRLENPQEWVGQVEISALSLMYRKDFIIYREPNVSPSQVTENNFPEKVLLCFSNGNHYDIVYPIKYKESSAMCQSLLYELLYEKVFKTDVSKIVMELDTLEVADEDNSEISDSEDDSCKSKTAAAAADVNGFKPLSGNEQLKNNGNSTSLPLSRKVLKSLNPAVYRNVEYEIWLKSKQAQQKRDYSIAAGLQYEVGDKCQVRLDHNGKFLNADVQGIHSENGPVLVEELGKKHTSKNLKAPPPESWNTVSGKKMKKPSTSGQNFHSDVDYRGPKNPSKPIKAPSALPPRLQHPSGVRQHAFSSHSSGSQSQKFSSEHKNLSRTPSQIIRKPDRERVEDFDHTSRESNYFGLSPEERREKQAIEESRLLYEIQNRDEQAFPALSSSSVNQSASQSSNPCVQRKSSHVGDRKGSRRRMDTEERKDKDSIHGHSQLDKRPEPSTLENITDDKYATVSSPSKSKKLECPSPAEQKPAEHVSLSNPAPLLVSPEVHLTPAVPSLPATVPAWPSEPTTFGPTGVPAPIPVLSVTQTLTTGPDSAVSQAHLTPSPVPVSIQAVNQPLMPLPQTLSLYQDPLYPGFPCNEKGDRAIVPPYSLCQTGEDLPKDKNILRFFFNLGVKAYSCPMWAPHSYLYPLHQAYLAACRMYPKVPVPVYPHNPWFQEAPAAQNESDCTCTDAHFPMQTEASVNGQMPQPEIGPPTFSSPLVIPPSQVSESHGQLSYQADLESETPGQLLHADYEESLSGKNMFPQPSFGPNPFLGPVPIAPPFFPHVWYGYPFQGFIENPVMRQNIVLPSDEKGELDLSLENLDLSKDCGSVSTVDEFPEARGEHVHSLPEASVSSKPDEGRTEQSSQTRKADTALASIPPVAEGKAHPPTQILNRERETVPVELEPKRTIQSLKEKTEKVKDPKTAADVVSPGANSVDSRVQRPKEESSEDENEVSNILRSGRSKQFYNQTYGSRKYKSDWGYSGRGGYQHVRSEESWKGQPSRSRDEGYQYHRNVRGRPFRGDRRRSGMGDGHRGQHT
Method in brief: as §1

OTUD5 = molecular target: T5, OTUD5 (UniProt Q96G74)
T5 sequence (whole entry): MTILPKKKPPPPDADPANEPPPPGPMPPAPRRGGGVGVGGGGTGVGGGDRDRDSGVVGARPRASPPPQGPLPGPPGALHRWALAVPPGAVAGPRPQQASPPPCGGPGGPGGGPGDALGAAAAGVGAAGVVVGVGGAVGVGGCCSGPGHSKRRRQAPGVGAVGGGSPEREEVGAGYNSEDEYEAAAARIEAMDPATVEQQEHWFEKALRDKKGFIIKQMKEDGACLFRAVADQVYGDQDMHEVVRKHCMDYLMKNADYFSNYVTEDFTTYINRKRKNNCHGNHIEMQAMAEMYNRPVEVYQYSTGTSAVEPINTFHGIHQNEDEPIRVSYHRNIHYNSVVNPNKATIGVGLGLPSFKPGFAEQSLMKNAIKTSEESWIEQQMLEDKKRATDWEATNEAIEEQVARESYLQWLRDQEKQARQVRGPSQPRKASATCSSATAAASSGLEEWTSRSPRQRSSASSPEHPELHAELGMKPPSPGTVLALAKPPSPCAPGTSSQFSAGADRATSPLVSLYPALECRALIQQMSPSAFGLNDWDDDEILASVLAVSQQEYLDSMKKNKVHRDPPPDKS
Method in brief: as §1

**Q.** `CNC(=O)Cn1cc(NC(=O)CCl)cn1` was tested. Which “log2 ratio of Biotin-Ahx-Ub-VS probe labelling” value (shortened to “log2 ratio”) (ALG13) did it give?
**A.** -0.433

**Q.** What about the “log2 ratio” value (ATXN3) of the same molecule?
**A.** -0.517

**Q.** And the “log2 ratio” value (BAP1)?
**A.** -1.67 (active)

**Q.** What about the “log2 ratio” value (EIF3F) of the same molecule?
**A.** -0.308

**Q.** And the “log2 ratio” value (EIF3H)?
**A.** 0.0304

**Q.** What about the “log2 ratio” value (FAM105A) of the same molecule?
**A.** -0.125

**Q.** And the “log2 ratio” value (OTUB1)?
**A.** -0.0242

**Q.** What about the “log2 ratio” value (OTUD4) of the same molecule?
**A.** -0.305

**Q.** And the “log2 ratio” value (OTUD5)?
**A.** -0.468
